# Active and inactive are the calls of the source.
# Key:
# [1] = test system: Human papillomavirus type 1a protein E7 (residues 44-93); assay: HPV1a E7 fragment binders on microarrays, primary screen, biochemical, small-molecule microarray, residues 44-93, 635 nm fluorescence (AID 1108); conditions: small-molecule microarray binding, fluorescence 635 nm; higher = more signal;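 further: E7 fragment applied at 1 µg/mL in TBST for 1 h at 4 C; score combines spot fluorescence with its signal to noise ratio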
# [2] = modulators of HCV replicon luciferase signal, primary screen, HCV replication inhibitor project, Huh7 cells, luciferase reporter (AID 1109); conditions: 48 h, higher = more signal;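 further: huh7 hepatoma cells harbouring a luciferase neomycin HCV replicon reporter; luciferase luminescence as measure of HCV replicon replication; test concentration not given here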
# [3] = molecular target: Left-right determination factor 2 (Homo sapiens) (UniProt O00292); assay: LEFTY2 binders on small-molecule microarrays, primary screen, biochemical, small-molecule microarray, 635 nm fluorescence scan (AID 1110); conditions: LEFTY2 binding, higher = more signal
# Sequence of Left-right determination factor 2 (Homo sapiens) (O00292 whole entry, looked up): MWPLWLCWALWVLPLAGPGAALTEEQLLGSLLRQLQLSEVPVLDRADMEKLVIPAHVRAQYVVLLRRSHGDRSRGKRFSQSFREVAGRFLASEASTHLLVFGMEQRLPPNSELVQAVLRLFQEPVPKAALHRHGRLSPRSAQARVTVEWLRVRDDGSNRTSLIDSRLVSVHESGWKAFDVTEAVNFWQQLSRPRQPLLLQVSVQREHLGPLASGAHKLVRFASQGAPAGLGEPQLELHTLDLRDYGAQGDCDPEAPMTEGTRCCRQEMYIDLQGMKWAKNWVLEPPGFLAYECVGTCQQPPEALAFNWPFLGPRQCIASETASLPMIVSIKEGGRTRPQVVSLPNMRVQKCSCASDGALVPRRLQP
# [4] = molecular target: Calmodulin-1 (Homo sapiens) (UniProt P0DP23); assay: CALM1 binders on microarrays, EGTA buffer, profiling panel, biochemical, small-molecule microarray, Cy5-labelled CALM1 (AID 1111); conditions: Cy5-CALM1 binding fluorescence, higher = more signal;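 further: labelled calmodulin applied in Tris saline Tween buffer holding calcium plus EGTA and DTT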
# [5] = molecular target: Calmodulin-1 (Homo sapiens) (UniProt P0DP23); assay: calcium-bound CALM1 binders on microarrays, profiling panel, artefact control for SMM control-protein annotation, biochemical, small-molecule microarray, Cy5-labelled CALM1, plus calcium (AID 1112); conditions: Cy5-CALM1 binding fluorescence, higher = more signal;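 further: score merges spot fluorescence with signal to noise from triplicate slides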
# [6] = small-molecule microarray binders of probe aWnt5a, primary screen, biochemical, biotinylated probe, 635/667 nm fluorescence (AID 1113); conditions: higher = more signal;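 further: score merges 667 nm fluorescence intensity with signal-to-noise per printed feature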
# [7] = small-molecule microarray binders of probe aShh, primary screen, biochemical, biotinylated probe, 635/667 nm fluorescence (AID 1114); conditions: higher = more signal;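 further: probe is biotin-labelled aShh protein from a stem cell growth factor screen; measures binding of labelled protein to compounds printed on the slide; score merges feature fluorescence at 667 nm with signal-to-noise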
# [8] = small-molecule microarray binders of probe aNog, primary screen, biochemical, biotinylated probe, 635/667 nm fluorescence (AID 1115); conditions: higher = more signal;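 further: probe is biotinylated aNog protein used at 0.15 µg/mL for 1 h at 4 C; z-score combines 667 nm fluorescence of each spot with its signal to noise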
# [9] = molecular target: Torsin-1A-interacting protein 1 (Homo sapiens) (UniProt Q5JTV8); assay: LAP1 binders from COS7 cell lysate, primary screen, small-molecule microarray, 635/667 nm fluorescence (AID 1116); conditions: COS7-hLAP1 lysate binding, 635 nm fluorescence, higher = more signal
# Sequence of Torsin-1A-interacting protein 1 (Homo sapiens) (Q5JTV8 whole entry, looked up): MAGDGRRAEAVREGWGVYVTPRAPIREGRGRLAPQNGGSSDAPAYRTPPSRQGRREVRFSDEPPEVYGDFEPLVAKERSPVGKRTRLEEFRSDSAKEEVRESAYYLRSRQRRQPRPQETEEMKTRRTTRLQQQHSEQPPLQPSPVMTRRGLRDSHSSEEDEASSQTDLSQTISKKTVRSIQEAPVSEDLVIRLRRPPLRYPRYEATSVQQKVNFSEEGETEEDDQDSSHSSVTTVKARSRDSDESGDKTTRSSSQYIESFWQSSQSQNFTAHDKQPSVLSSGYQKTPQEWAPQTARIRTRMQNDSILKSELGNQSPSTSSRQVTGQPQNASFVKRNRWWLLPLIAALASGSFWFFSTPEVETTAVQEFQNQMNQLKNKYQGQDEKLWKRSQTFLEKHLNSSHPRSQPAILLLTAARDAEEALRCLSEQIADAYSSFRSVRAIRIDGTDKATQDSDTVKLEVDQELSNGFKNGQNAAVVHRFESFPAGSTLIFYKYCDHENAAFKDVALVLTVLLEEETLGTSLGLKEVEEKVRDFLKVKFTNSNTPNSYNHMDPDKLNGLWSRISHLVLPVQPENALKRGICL
# [10] = molecular target: Alpha-bungarotoxin (Bungarus multicinctus) (UniProt P60615); assay: alpha-bungarotoxin binders on microarray, profiling panel, artefact control for SMM control protein annotation, biochemical, small-molecule microarray, Alexa647 label, 635/667 nm fluorescence (AID 1117); conditions: alpha-BTX-A647 binding fluorescence, higher = more signal
# Sequence of Alpha-bungarotoxin (Bungarus multicinctus) (P60615 whole entry, looked up): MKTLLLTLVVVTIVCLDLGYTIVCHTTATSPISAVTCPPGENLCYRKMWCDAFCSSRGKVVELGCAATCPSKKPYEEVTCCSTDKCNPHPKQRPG
# [11] = molecular target: Albumin (Bos taurus) (UniProt P02769); assay: bovine serum albumin binders on microarray, profiling panel, artefact control for SMM control protein annotation, biochemical, small-molecule microarray, Alexa647 label, 635/667 nm fluorescence (AID 1118); conditions: BSA-A647 binding, fluorescence 635 nm, higher = more signal;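 further: score merges 667 nm emission intensity and signal-to-noise per printed compound spot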
# Sequence of Albumin (Bos taurus) (P02769 whole entry, looked up): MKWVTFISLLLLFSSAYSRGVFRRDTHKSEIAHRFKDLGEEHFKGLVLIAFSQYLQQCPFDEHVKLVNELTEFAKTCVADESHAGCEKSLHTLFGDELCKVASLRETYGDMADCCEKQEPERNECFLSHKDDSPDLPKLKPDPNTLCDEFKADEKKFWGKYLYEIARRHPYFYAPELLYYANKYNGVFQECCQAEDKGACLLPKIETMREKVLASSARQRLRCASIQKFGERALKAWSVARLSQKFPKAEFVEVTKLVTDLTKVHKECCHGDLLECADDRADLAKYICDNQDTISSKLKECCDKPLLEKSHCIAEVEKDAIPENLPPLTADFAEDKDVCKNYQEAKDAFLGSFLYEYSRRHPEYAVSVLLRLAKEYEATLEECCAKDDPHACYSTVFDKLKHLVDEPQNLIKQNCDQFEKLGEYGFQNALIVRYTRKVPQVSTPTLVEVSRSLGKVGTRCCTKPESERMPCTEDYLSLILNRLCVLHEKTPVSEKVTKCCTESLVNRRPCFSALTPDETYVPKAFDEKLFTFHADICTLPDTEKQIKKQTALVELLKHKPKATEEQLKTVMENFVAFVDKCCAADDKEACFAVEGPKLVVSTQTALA
# [12] = small-molecule microarray binders of probe aXIP, primary screen, biochemical, NeuroSMM set, 635/667 nm fluorescence (AID 1119); conditions: higher = more signal, called active from +8 up or from −8 down;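 further: probe is the protein aXip251-270 applied at 1 µg/mL to compound-printed slides; binding of probe to printed compounds measured as 667 nm fluorescence plus signal to noise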
# [13] = small-molecule binders of probe aNOTCH3, primary screen, biochemical, small-molecule microarray, 635/667 nm fluorescence (AID 1120); conditions: higher = more signal;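 further: probe is a biotin-tagged antibody raised against NOTCH3 rather than NOTCH3 protein; score merges spot fluorescence near 667 nm with spot signal to noise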
# [14] = small-molecule binders of probe aNOTCH2, primary screen, biochemical, small-molecule microarray, 635/667 nm fluorescence (AID 1121); conditions: higher = more signal;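 further: score merges feature fluorescence read at 667 nm with its signal to noise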
# [15] = molecular target: Carbonic anhydrase 2 (Homo sapiens) (UniProt P00918); assay: CAII small-molecule binders, profiling panel, biochemical, small-molecule microarray, Alexa647-labelled CAII (AID 1122); conditions: CAII-A647 binding fluorescence, higher = more signal
# [16] = COS7 lysate on small-molecule microarray, probe aHis, 635 nm (AID 1123); conditions: COS7 cell lysate, fluorescence, higher = more signal;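 further: z-score combines 667nm fluorescence intensity with signal-to-noise per printed compound spot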
# [17] = compound binding in COS7 lysate, probe aLAP1, primary screen, cell lysate, small-molecule microarray (AID 1124); conditions: probe aLAP1, fluorescence, higher = more signal;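 further: lysate comes from COS7 cells expressing LAP1 and is applied at 0.3 µg/mL; score merges spot fluorescence near 667 nm with signal-to-noise over triplicate slides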
# [18] = test system: Sam68 (KHDRBS1); assay: Sam68 small-molecule binders, primary screen, biochemical, small-molecule microarray, 635 nm fluorescence (AID 1125); conditions: small-molecule microarray binding, higher = more signal;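 further: score merges 667 nm channel intensity with signal to noise over triplicate slides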
# [19] = test system: Chordin-like protein 2 (CHRDL2); assay: CHRDL2 small-molecule binders, primary screen, biochemical, small-molecule microarray, 635 nm fluorescence (AID 1126); conditions: small-molecule microarray binding, fluorescence 635 nm; higher = more signal;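 further: printed compound slides probed with Chrdl2 protein at 4 µg/mL for 1 h at 4 C; score merges 667 nm emission intensity with signal to noise over three replicate slides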
# [20] = molecular target: Concanavalin-A (Canavalia ensiformis) (UniProt P02866); assay: ConA small-molecule binders, primary screen, artefact control for SMM control protein annotation, biochemical, small-molecule microarray, Alexa647 label, 635 nm (AID 1127); conditions: ConA-A647 binding fluorescence, higher = more signal;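 further: z combines 667 nm emission intensity with signal-to-noise across three replicate slides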
# Sequence of Concanavalin-A (Canavalia ensiformis) (P02866 whole entry, looked up): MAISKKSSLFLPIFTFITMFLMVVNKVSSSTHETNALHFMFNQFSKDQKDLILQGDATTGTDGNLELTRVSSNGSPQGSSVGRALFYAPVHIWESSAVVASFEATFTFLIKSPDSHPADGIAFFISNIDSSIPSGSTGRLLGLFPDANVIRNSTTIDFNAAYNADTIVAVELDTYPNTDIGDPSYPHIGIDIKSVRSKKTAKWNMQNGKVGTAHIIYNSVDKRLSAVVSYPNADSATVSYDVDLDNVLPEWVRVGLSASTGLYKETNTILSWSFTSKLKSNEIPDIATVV
Compound,composite z-score [1],z-score [2],composite z-score [3],composite z-score [4],composite z-score [5],composite z-score [6],composite z-score [7],composite z-score [8],composite z-score [9],composite z-score [10],composite z-score [11],composite Z-score [12],composite z-score [13],composite z-score [14],composite z-score [15],composite z-score [16],composite z-score [17],composite z-score [18],composite z-score [19],composite z-score [20]
[N-]=[N+]=Nc1ccccc1[C@@H]1OC(c2ccc(OCCCO)cc2)=N[C@]1(Cc1ccccc1)C(=O)NCC(O)CO (stereo not given in full),0.883,-1.34,-0.879,2.21,1.18,0.0189,0.4,-0.4,2.95,2.56,0.937,0.66 (inactive),0.453,0.178,0.765,3.2,1.14,0.897,-0.638,0.468
COC(=O)[C@@]1(Cc2ccc(OC)cc2)[C@H]2c3cc(C(=O)N(C)C)n(CCO)c3C[C@H]2CN1C(=O)c1ccccc1,-0.317,-0.441,-0.511,1.67,1.1,-0.0398,0.0044,-0.426,3.28,1.18,0.625,0.126 (inactive),-0.102,0.257,0.935,1.19,0.971,-0.924,-0.784,0.001
COc1ccc([Si](C)(C)[C@@H]2[C@@H](CC(=O)N(CCO)Cc3ccccc3)O[C@]3(C(=O)N(Cc4cccc(N5C(=O)c6cccc7cccc5c67)c4)c4ccccc43)[C@H]2C)cc1,-0.726,-3.94,0.882,0.222,0.234,-0.1,-0.209,-0.424,0.566,0.389,-0.0059,0.363 (inactive),-0.124,-0.203,-0.199,0.135,0.0553,0.0019,0.432,1.04
COc1cc2c(cc1OC)CN(C(=O)[C@@H]1[C@H]3C(=O)O[C@H](c4ccccc4)[C@H](c4ccccc4)N3[C@H](c3ccc(OCCO)cc3)[C@@]13C(=O)Nc1ccccc13)CC2,1.44,-1.68,0.351,1.04,0.0568,0.133,0.0328,-0.592,1.14,1.91,0.299,0.817 (inactive),0.131,-0.114,0.634,2.25,0.141,1.31,0.508,1.15
COc1ccc(CCNC(=O)[C@@H]2c3ccccc3C(=O)N(Cc3cc(C(F)(F)F)cc(C(F)(F)F)c3)[C@H]2c2ccc(CO)cc2)cc1,0.867,-1.06,-0.31,0.0713,-0.935,-0.141,-0.147,-0.273,0.338,0.795,-0.329,-0.586 (inactive),-0.208,-0.149,0.681,0.84,0.566,1.14,-0.571,0.425
O=C1O[C@H](c2ccccc2)[C@H](c2ccccc2)N2[C@H]1[C@@H](C(=O)N1CCN(c3ncccn3)CC1)[C@]1(C(=O)Nc3ccc(C#CC4(O)CCCCCC4)cc31)[C@H]2c1ccc(OCCO)cc1,1.44,-1.58,1.51,2.26,1.24,0.793,0.543,2.34,3.93,2.81,0.0591,6.42 (inactive),1.39,0.606,0.62,3.46,1.61,1.29,1.41,1.1
CCOC(=O)C1=CC[C@@H](c2cccc(Cl)c2)N(S(=O)(=O)c2ccc(C)cc2)C1,0.412,-1.76,-0.326,1.06,0.573,-0.232,-0.0035,0.424,2.68,0.703,0.839,-0.659 (inactive),-0.0661,-0.0488,0.685,2.15,0.568,0.674,0.0917,0.721
CCC(CC)C(O)C1C=CC2C(=O)N(c3ccccc3)C(=O)C2N1Nc1ccc(C(C)C)cc1 (stereo not given),1.28,-0.652,-0.0146,1.04,0.419,-0.0643,0.698,0.967,1.23,1.27,0.682,0.15 (inactive),0.213,0.197,0.691,2.24,0.359,1.3,-0.0149,0.922
[N-]=[N+]=Nc1ccccc1[C@H]1OC(c2ccc(OCCCO)cc2)=N[C@@]1(Cc1ccccc1)C(=O)N1CCCCC1,1.45,-2.13,0.346,1.53,0.735,0.299,0.204,1.28,2.12,1.53,0.899,0.498 (inactive),0.369,0.208,0.38,2.36,0.19,1.13,0.618,1.19
COCCOC(=O)N1C(=O)[C@@]2(c3ccccc31)[C@H](C(=O)N1CCN(c3ncccn3)CC1)[C@H]1C(=O)O[C@H](c3ccccc3)[C@H](c3ccccc3)N1[C@@H]2c1ccc(O)cc1,0.97,-1.57,0.256,0.949,0.166,-0.0735,0.191,0.893,0.482,1.72,0.303,-0.197 (inactive),-0.273,-0.237,0.597,1.15,0.421,1.02,0.271,1.1
COCCOC(=O)N1C(=O)[C@@]2(c3cc(C#Cc4ccc(OC)cc4)ccc31)[C@H](c1ccccc1OCCO)N1[C@H](c3ccccc3)[C@H](c3ccccc3)OC(=O)[C@H]1[C@@H]2C(=O)N1CCCCCCC1,1.03,-1.36,1.17,2.84,1.6,1.26,2.59,3.38,5.26,1.8,0.164,6.24 (inactive),1.81,0.956,0.934,2.08,0.512,0.484,1.43,0.908

# — PubChem BioAssay
